mHTT CaM bind = mHTT-calmodulin interaction abrogation; P42858; AlphaScreen His-mHTT/GST-CaM binding, luminescence; inhibition, % at 15 µM; 190,000 tested, 3.6% active; AID 1671202;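 also: 0% = both proteins with DMSO and 100% = one protein alone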
Pf apPOL inh = Pf-apPOL DNA polymerase inhibition | 210,000 tested, 0.25% active | Recombinant Pf-apPOL, molecular beacon fluorescence, 1.5 h | AID 1794808 | inhibition, % at 10 µM
An asterisk follows results filed as active; nt = not tested or not shown; + = active, no number; ! = not confirmed by another sample. An excerpt weighted towards active compounds, which were near 3.6% of everything screened. Rule as the data show it: active = inhibition above about 50%; inactive = the rest.

SMILES	mHTT CaM bind	Pf apPOL inh
O=[N+]([O-])c1ccc(CNc2ccc3c(c2)CCC3)s1	84*	7
CCOc1ccc(N2C(=O)CC(N3CCN(c4ccc(F)cc4)CC3)C2=O)cc1 (stereo not drawn)	-6	-3
CC(=O)Nc1ccc(S(=O)(=O)NCCCNc2ccc([N+](=O)[O-])cc2Cl)cc1	11	-6
CCc1nn(-c2ccc(Cl)c(Cl)c2)c(CC)c1C(=O)N1CCN(CC)CC1	66*	-10
O=[N+]([O-])c1ccc(C2Nc3c(cccc3C(F)(F)F)C3C=CCC32)cc1 (stereo not drawn)	13	-5
NS(=O)(=O)C#Cc1ccccc1	-9	-3
CC(C)C(=O)N(C)CC(=O)N1N=C(c2ccc(F)cc2)CC1c1ccccc1 (stereo not drawn)	17	-3
Cc1ccc(-c2nc3sccn3c2NC(=O)c2ccc(Cl)cc2)cc1	58*	-4
CC1CCCN(c2cc(NCCCC(=O)O)c3c4c(onc24)-c2ccccc2C3=O)C1 (stereo not drawn)	77*	0
O=C(NCc1cccnc1)/C(=N\O)c1ccccn1	+	11
CC(C)OCCCNC(=O)NC1(C(F)(F)F)Oc2ccccc2O1	-1	2
OC(c1ccc2c(c1)OCO2)c1nccc2ccccc12 (stereo not drawn)	5	-7
CN1C(=O)c2ccccc2C(C(=O)Nc2ccc(F)cc2Cl)C1c1ccc(F)cc1 (stereo not drawn)	-2	-6
COc1ccccc1CN1Cc2cccc3c2[C@@H](CC1=O)[C@H](O)[C@H](O)C3	-2	-3
O=C(/C=C/c1ccc2c(c1)OCO2)NC1(C(=O)Nc2ccc3c(c2)OCCO3)CCCCC1	40	-1
COc1ccc(-c2cc3nc4c(c(=O)n3[nH]2)CN(C(=O)NCc2ccc(F)cc2)CC4)cc1	58*	10
CC1=NOC(=O)/C1=C/c1ccccc1OCc1ccccc1Cl	4	-2
O=C(O)CCC(C(=O)O)N1C(=O)C(=Cc2ccco2)SC1=S (stereo not drawn)	1	41
O=C(/C=C/c1ccccc1)Nc1ccc(NC(=O)c2ccco2)cc1	10	4
Cc1ccc(C(=O)N2CCN(S(=O)(=O)c3ccc(C)cc3)C2c2ccc(N(C)C)cc2)cc1 (stereo not drawn)	50*	1
O=[N+]([O-])c1ccc(N2CCCC2)cc1SCc1ccco1	7	-1
Cc1cc(NC(=O)c2ccccc2)ccc1NC(=O)c1ccccc1	2	-5
COc1ccc(-c2csc(Nc3ccc(N(C)C)cc3)n2)cc1	89*	6
O=c1[nH]c2c(s1)C(c1ccc(O)cc1)C1C3CCC(C3)C1S2 (stereo not drawn)	63*	-5
COc1cc(OC)c(OC)cc1/C=C1\NC(=O)N(Cc2ccc(Cl)cc2)C1=O	-1	-9
SMILES	mHTT CaM bind	Pf apPOL inh
O=C(CN1C(=O)C(c2ccccc2)=NC12CCCCCC2)Nc1ccccc1	45	1
O=Cc1ccc(OCc2ccccc2F)c(Cl)c1	-69	-10
CCn1c2c(c3ccccc31)CN(C(=O)c1ccc(C#N)cc1)CC2	54*	-4
CC(C)NC(=O)Cn1cnc2c(oc3ccccc32)c1=O	-10	1
Cc1ccsc1C=C1Oc2c(ccc(O)c2CN2CCCC(C)C2)C1=O (stereo not drawn)	28	-10
Cn1ccc(-c2ccccc2)n1	-8	-4
COc1ccc(NC(=O)N2CCC(c3nc(C(=O)N4CCCC4)c(C)o3)CC2)c(C)c1	-4	3
O=C(Nc1nc(-c2ccc(Cl)cc2)cs1)c1cncc(Br)c1	53*	0
COc1ccccc1NS(=O)(=O)c1ccc2[nH]c3c(c2c1)CCCCC3	97*	-2
N#CC1=C(N)Oc2n[nH]c(C34CC5CC(CC(C5)C3)C4)c2C1c1ccc(O)cc1 (stereo not drawn)	29	8
COc1ccc(C(=O)c2ccco2)cc1	-5	56*
CCn1c(N2CCC(C(=O)Nc3cccc(OC)c3)CC2)cc(=O)n(C)c1=O	44	0
CCn1c(C2CCN(Cc3ccc(Cl)cc3)C2)nc2cccnc21 (stereo not drawn)	57*	-12
COc1ccccc1C(=O)N1CCCC(c2ccnc(-c3cccc(C)c3)n2)C1 (stereo not drawn)	22	-5
CC1CCN(CC(O)COC2CCCC2)CC1 (stereo not drawn)	-1	-2
Cc1ccc(CN2C(=O)C(=O)c3cc(Br)ccc32)cc1	51*	0
CC(C)c1ccc(OCC(O)CN2CCN(c3ccc(F)cc3)CC2)cc1 (stereo not drawn)	39	-4
O=C(CSc1cccs1)NC1=NN(c2ccccc2)C(=O)C1	82*	-2
COc1cc(C(=O)Nc2ccc(-c3nc4cc(Cl)ccc4o3)cc2)cc(OC)c1OC	-2	-2
O=[N+]([O-])c1cc(SCc2ccco2)c2c(C3OCCO3)nn(-c3ccccc3)c2c1	78*	-2
Cc1c(C(=O)O)sc2ncn(CC(=O)Nc3cccc(C(F)(F)F)c3)c(=O)c12	3	-1
O=C(CCS(=O)(=O)c1ccccc1)NCC(c1cccs1)N1CCOCC1 (stereo not drawn)	-8	-4
Cc1cc(C)cc(N=Cc2[nH]c3ccc(Br)c(Cl)c3c2O)c1	4	-3
Cc1cccc(NC(=O)Cn2ccc3c(=O)[nH]ccc32)c1C	13	54*
CCOCCCNC(=O)c1c[nH]c2ccc(S(=O)(=O)N3CCC4(CC3)OCCO4)cc2c1=O	2	-4
SMILES	mHTT CaM bind	Pf apPOL inh
COc1cc(/C=C(\C#N)c2nc3ccccc3[nH]2)cc(OC)c1O	43	-1
CCOC(=O)C1CCCN(C(=O)c2cccn2C)C1 (stereo not drawn)	4	-6
COc1ccc(S(=O)(=O)C(CNC(=O)c2cccs2)c2ccco2)cc1 (stereo not drawn)	-12	1
CCCN1C(=O)/C(=C\c2nc3ccccc3c(=O)n2-c2ccc(OC)cc2)c2ccccc21	3	-34
COc1ccc(C(=O)Oc2ccc3c(=O)c(-c4ccc(OC)c(OC)c4)c(C)oc3c2)cc1OC	-2	2
CC(C)CC(=O)N1CCc2c(c(COCc3ccc(Cl)cc3)nn2C)C1	63*	-6
O=C1OCCN1C(=O)[C@H]1[C@H](c2ccc(F)cc2)C(c2ccccc2)=NN1c1ccccc1	-33	1
COc1ccc(N2CC(c3nnc(NC(=O)Cc4cccc(F)c4)o3)CC2=O)cc1 (stereo not drawn)	29	-3
COc1ccc(NC(=O)c2cc3c(n2C)CCN(Cc2cccc(C)c2)C3)c(OC)c1	63*	-1
CCn1cnc2ccc(-c3noc(-c4ccccc4OC)n3)cc21	31	-6
CCOc1cc(/C=C2/C(=O)ON=C2C)ccc1OCc1ccccc1F	44	-1
Cc1ccnc(NC(c2cccnc2)c2ccc3ccc(C)nc3c2O)c1 (stereo not drawn)	76*	-6
CN1CCN(C(=O)Cn2cc(-c3ccccc3)oc2=O)CC1	-4	0
COc1cc2c(cc1OC)C(c1ccc(Cl)cc1)OC1=C2C(=O)c2ccccc21 (stereo not drawn)	68*!	-1
O=CNC1CCCc2c1[nH]c1ccc(Br)cc21 (stereo not drawn)	30	-4
CCCN1C(=O)Cc2cc(C(=O)N3CCN(c4cccc(C)c4)CC3)ccc21	49	-5
COc1ccc(C2(C(=O)N3CCC(Nc4cccnc4)C3)CC2)cc1 (stereo not drawn)	-1	-5
O=C(Nc1ccc(F)c(F)c1)c1ccc(N2CC3CC(C2)c2cccc(=O)n2C3)c([N+](=O)[O-])c1 (stereo not drawn)	22	-5
COc1cc(C(=O)N/C(=C/c2ccc3c(c2)OCO3)C(=O)O)cc(OC)c1OC	-1	0
COc1cc(OC)cc(N2C=C(C#N)S(=O)(=O)c3ccc(F)cc32)c1	0	-4
